Screening results (PubChem BioAssay)
uPA surface inh: blocks generation of uPA at the cell surface; cell surface uPA generation assay, qHTS; Potency, µM (titrated, usually from 38.3 µM), for inactives: at the highest dose activity change, negative = inhibition, actives largely listed as inhibitors; 0.31% of 330,000 active; AID 540303; active means well fitted inhibition curve with a large enough effect; inconclusive means small, poorly fitted or top-dose-only effect; inactive means no such curve, though single readings can be large or run the other way; tested in mouse RAW 264.7 cells; further: potency means the concentration at half of the fitted maximal effect; on the % scale 0 is the no-effect control and ±100 the full control effect; nearly all actives have a fitted effect of over 55% in size
ClpP mod: qHTS Assay for Activators of ClpP; ATP-dependent Clp protease proteolytic subunit (Bacillus subtilis (strain 168)), P80244; 1.9% of 340,000 active; AID 651965, 2013; Potency, µM (top dose mostly 57.5 µM), inactives show at the top dose activity change, negative = active; purified B. subtilis ClpP, FRET peptide cleavage, 20 min; active means well fitted falling curve with a large enough effect; inconclusive means small, poorly fitted or top-dose-only effect; inactive means no such curve, though single readings can be large or run the other way; further: potency means the concentration at half of the fitted maximal effect; the source files actives as falling curves though it sought activators and does not explain the sign; nearly all actives have a fitted effect of over 65% in size
Target sequence (P80244 whole entry, looked up): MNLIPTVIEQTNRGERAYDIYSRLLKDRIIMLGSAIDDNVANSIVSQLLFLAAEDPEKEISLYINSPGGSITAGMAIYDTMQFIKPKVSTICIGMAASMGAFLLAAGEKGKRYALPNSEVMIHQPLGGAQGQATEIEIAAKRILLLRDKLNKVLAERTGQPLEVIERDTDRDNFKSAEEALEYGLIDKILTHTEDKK
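FRET quenching reversal measured ClpP activation: 10 microg/mL B. subtilis ClpP at pH 8 with the FRET-FV decapeptide, read at 430 nm after 320 nm excitation. The 20-min minus 0-min signal was scaled between DMSO/no-enzyme wells and ADEP (5.8 microM final).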
p53 reactivation: restores transcriptional activity of mutant p53 | H1299 p53-A138V BP100-luciferase reporter, luminescence, 24 h | Potency, µM (top dose mostly 92.2 µM), inactives show top-dose activity change, positive = activation, hits mostly activators | 0.063% of 320,000 active | AID 504706; further: potency means the concentration at half of the fitted maximal effect; % of control where 0% means no effect; nearly all actives have a fitted effect of over 45% in size
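p53-null H1299 cells stably carrying temperature-sensitive p53-A138V and a BP100-luciferase reporter were pinned with compounds (4-point, 1:5 series) and held 24 hrs at 37 deg C. Luminescence was read 10 min after detection reagent.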
Mito fusion act: mitochondrial division inhibition or fusion activation. S. cerevisiae fusion-defective mutant growth rescue, CellTiterGlo 48 h. 0.23% of 320,000 active. Potency, µM (doses to about 46.1 µM), for inactives: top-dose growth rescue (activation), actives largely listed as activators; further: potency means the concentration at half of the fitted maximal effect; % of control where 0% means no effect; nearly all actives have a fitted effect of over 45% in size
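Temperature-sensitive fusion-defective S. cerevisiae (e.g. fzo1-1, mgm1-5) were grown with compound in YPEG medium (3% ethanol, 3% glycerol) for 48 hours at 37C. Growth rescue was measured as viability by CellTiterGlo luminescence after 10 minutes at ambient.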
B2AR arrestin: beta2AR (human) beta-arrestin recruitment activity | Potency, µM (titrated, usually from 46.1 µM), without a hit: top-dose activation, usual class: activators | P07550 | beta-arrestin recruitment to beta2AR, cell-based reporter | 0.02% of 330,000 active;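 further: potency means the concentration at half of the fitted maximal effect; 0% = DMSO controls and full agonism = EC100 isoproterenol or metaproterenol; nearly all actives have a fitted effect of over 65% in size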
Target sequence (P07550 whole entry, looked up): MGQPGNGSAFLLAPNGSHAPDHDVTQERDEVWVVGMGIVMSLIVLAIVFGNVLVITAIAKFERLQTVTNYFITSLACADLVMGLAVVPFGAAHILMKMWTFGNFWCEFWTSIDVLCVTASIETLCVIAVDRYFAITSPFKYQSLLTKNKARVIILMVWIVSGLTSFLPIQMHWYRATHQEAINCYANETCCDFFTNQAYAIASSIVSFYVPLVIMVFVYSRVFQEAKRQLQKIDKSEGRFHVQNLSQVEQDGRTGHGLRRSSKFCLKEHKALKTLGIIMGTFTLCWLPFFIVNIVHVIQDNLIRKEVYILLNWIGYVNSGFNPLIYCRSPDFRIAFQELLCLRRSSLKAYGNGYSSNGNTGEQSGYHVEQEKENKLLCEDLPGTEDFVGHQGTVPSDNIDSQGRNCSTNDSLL
Giardia killer: Giardia lamblia killing. Giardia lamblia trophozoite viability. activity change, % at 7.66 µM, hits read low. 0.15% of 340,000 active. AID 540267; in the data active means activity change below about -80%; inconclusive means between about -30% and that limit;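 further: parasites exposed to compound for two days anaerobically before the ATP read; on the % scale 0 is the no-effect control and ±100 the full control effect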
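Compounds were tested on trophozoites seeded at 100 cells/well and held 48 hrs at 37 deg C anaerobically. An ATP-based luminescent kit measured the remaining live cells.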
* = called active by the depositor; ? = inconclusive; / = no result shown. The list is not random: actives were taken first. Their share in the collection is about 2.1%. Unless noted, the call rests on the fitted dose curve; in most records, active means well fitted curve in the direction sought with a large enough effect; inconclusive means small, poorly fitted or top-dose-only effect, or another doubt; inactive means no such curve, though single readings can be large; an effect the other way counts as inactive or inconclusive.

SMILES	uPA surface inh	ClpP mod	p53 reactivation	Mito fusion act	B2AR arrestin	Giardia killer
Clc1ccc(-c2cccs2)nn1	1%	/	4%	-15%	0%	30
CCCSC1=C(C#N)C(c2ccc(OC)cc2)C2=C(CC(C)(C)CC2=O)N1 (centres undefined)	-4%	-15%	-4%	5%	2%	-18
CCOc1ccccc1C(=O)Oc1c(S(=O)(=O)c2ccc(C)cc2)c(C)nn1-c1ccccc1	/	-10%	/	/	/	/
CCc1ccc2c(CN3CCN(S(=O)(=O)c4cccs4)CC3)cc(=O)oc2c1	-13%	32µM*	-8%	25%	-1%	42
COc1ccc(NC(=O)CCc2nnc3n(Cc4ccccc4Cl)c(=O)c4ccccc4n23)cc1	/	0%	/	/	/	/
COc1ccc(-c2nc3nc(C)cc(C)n3n2)cc1	-1%	16µM*	?	-1%	0%	?
CC(C)N1C(=O)S/C(=C/c2ccc(Sc3nc4ccccc4[nH]3)o2)C1=O	-7%	-3%	-2%	?	0%	8
CCN(CC)CCCCNc1ncc2cc(-c3cc(OC)cc(OC)c3)c(NC(=O)NC(C)(C)C)nc2n1	7.1µM*	4%	/	0%	0%	12
CCOc1ccc(C(C)NC(=O)CCC(=O)O)cc1 (centres undefined)	5%	28µM*	4%	-3%	-1%	27
CC(Oc1cccc(F)c1)c1ccnc2nc(/N=C/N(C)C)nn12 (centres undefined)	-7%	/	-6%	0%	0%	0
COc1ccccc1OCC(=O)Nc1ccc(-c2nnc(-c3ccco3)o2)cc1	5%	-1%	1%	-5%	0%	-3
Cc1ccc(S(=O)(=O)c2n[nH]n3c2nc(=O)c2ccccc23)cc1	7%	16µM*	0%	-6%	0%	-1
Cc1cccc(CS(=O)(=O)Cc2ccc(C(=O)NCCCN3CCCC3)o2)c1	/	0%	0%	2%	0%	-1
COc1ccc(CNC(=O)c2ccccc2C(=O)O)cc1	-7%	1%	2%	-1%	2%	-1
O=C(c1cc(N2C(=O)C3C4CCC(C4)C3C2=O)ccc1Cl)N1CCN(c2ccc(F)cc2)CC1 (centres undefined)	-3%	-2%	-3%	5.6µM*	-1%	1
CCOc1ccc(-n2nc(CO)c(C(=O)NCCCc3ccccc3)n2)cc1	/	13µM*	/	/	/	/
COC(=O)N1CC=CC1(C)C(=O)NCc1cc(F)cc(C(F)(F)F)c1 (centres undefined)	7.9µM*	1%	22%	-5%	-1%	15
CCc1ccc2occ(CC(=O)Nc3ccc(OC)c(Cl)c3)c2c1	/	3%	/	/	/	-4
COc1ccc(Cn2c(=O)c3c(nc(NCCO)n3C)n(C)c2=O)cc1	-5%	3.5µM*	1%	1%	0%	-18
CCCOc1ncnc2c1[nH]c1ccccc12	/	14µM*	?	-3%	0%	-22
Cc1ccc2occ(/C=N/NC(=O)c3ccccc3O)c(=O)c2c1	3%	4%	21%	-2%	0%	-14
OCCOCCNc1ncnc2c1cnn2-c1ccc(Cl)cc1	-5%	32µM*	-3%	0%	0%	-7
O=c1c2oc3ccccc3c2n(Cc2ccccc2F)c(=O)n1Cc1ccc2c(c1)OCO2	/	25µM*	/	/	/	/
CC(C)CCN1CCNC(=O)C1CC(=O)N(C)CCCN1CCOCC1 (centres undefined)	8%	32µM*	0%	1%	-1%	7
O=C(Cn1nc(-c2ccccc2)ccc1=O)NCc1ccc(F)cc1Cl	/	-14%	/	/	/	/
SMILES	uPA surface inh	ClpP mod	p53 reactivation	Mito fusion act	B2AR arrestin	Giardia killer
N#Cc1nc(-c2ccco2)oc1N1CCCC1	0%	?	-9%	4%	0%	4
COC(=O)[C@@]1(Cc2ccc(F)cc2)[C@H]2c3cc(C(=O)N(C)C)n(CCF)c3C[C@H]2CN1C(=O)c1ccccc1	/	0%	/	/	/	/
O/N=C(/CI)c1ccc2ccccc2c1	/	-7%	/	/	/	/
Cc1ccc(-c2cc(=O)c3ccccc3[nH]2)cc1	11µM*	-16%	?	-1%	3%	-6
O=S(=O)(Nc1cc(Br)cc2cccnc12)c1ccccc1	/	/	/	/	/	24
COc1ccc(-c2c(NC(C)=O)n(C)c3ccccc3c2=O)cc1	-9%	25µM*	0%	1%	-1%	27
Cc1ccc(OCC(=O)Nc2ccc(O)c(C(=O)O)c2)cc1C	5%	22µM*	0%	1%	0%	-15
Cc1ccc(-n2nc3c(c2NC(=O)c2ccc(F)c(F)c2)CS(=O)(=O)C3)cc1	?	28µM*	-9%	-2%	1%	-13
Cc1ccc(N2C(N)=NC(N)=NC23CCCC3)c(C)c1	1%	28µM*	-2%	-5%	0%	0
CCC(=O)Nc1cc2c(C)cc(=O)oc2cc1C	-4%	32µM*	-1%	-3%	0%	-9
COc1ccc(NC(=O)c2ccc(CNS(=O)(=O)c3ccc4c(c3)C(C)(C)C(=O)N4C)cc2)cc1	/	3%	/	/	/	/
O=C(CN1CCOCC1)NN=Cc1ccc([N+](=O)[O-])o1	/	-1%	/	/	/	/
CCc1ccc2oc(C(=O)Nc3nc(-c4ccccc4)ns3)c(C)c2c1	/	25µM*	/	/	/	/
CCn1c(SCC(=O)NC2CCCCC2)nc2ccccc2c1=O	1%	-1%	11%	0%	-1%	-2
Cc1cccc(N(C)C(=O)CN(C)S(=O)(=O)c2ccc3[nH]c4c(c3c2)CCCC4)c1	/	-15%	/	/	/	/
CCOc1ccc(NC(=O)Cn2c(=O)cc(C)c3c(C)nn(-c4cccc(Cl)c4C)c32)cc1	/	1%	/	/	/	/
COc1ccccc1C1NC(=O)c2n[nH]c(-c3cccs3)c21 (centres undefined)	/	-9%	/	/	/	/
NC(=O)c1ccc2c(=O)n3c(-c4cc(Cl)c(N)c(Cl)c4)csc3nc2c1	5µM*	-23%	-4%	3%	0%	-3
COc1ccc(OC(=O)c2cc(-c3ccc4c(c3)OCCO4)on2)cc1	/	-6%	/	/	/	/
CCOc1ccc2[nH]c(C)c(CN3CCCCC3)c(=O)c2c1	0%	294%	-13%	5%	0%	-17
COc1ccc(-c2cc(C(F)(F)F)nc(SCC(=O)NCc3cnn(C)c3C)n2)cc1OC	-7%	28µM*	-9%	0%	-1%	-11
COc1ccc(Cl)cc1Nc1ncnc2sc(C)c(S(=O)(=O)N3CCC(C)CC3)c12	0%	32µM*	-1%	11%	-1%	-1
O=C(COC(=O)c1ccccc1-n1cnnn1)c1ccc(Br)cc1	-10%	16µM*	18%	2%	-1%	-14
Cc1ccc(S(=O)(=O)N[C@@H](Cc2ccccc2)C(=O)CCl)cc1	5µM*	0%	-9%	-37%	0%	14
